According to publication PMC5540273 (PLoS ONE, 2017):
Where “and” joins values, the source holds several entries; their conditions need not be identical. Identical values can stand only once. Like-named read-outs stand apart in the source and are kept apart here.

Legend:
[1] = system: RPS6KA5(Kin.Dom.2-C-terminal); conditions: concentration: 1 μM, replicates: in singlicate, n = 1
[2] = system: T1, RSK1(Kin.Dom.1-N-terminal); conditions: concentration: 1 μM, replicates: in singlicate, n = 1
T1 construct: gene RPS6KA1

[3] = system: T2, RSK1(Kin.Dom.2-C-terminal); conditions: concentration: 1 μM, replicates: in singlicate, n = 1
T2 construct: gene RPS6KA1

[4] = system: T3, RSK2(Kin.Dom.1-N-terminal); conditions: concentration: 1 μM, replicates: in singlicate; n = 1
T3 construct: gene RPS6KA3

[5] = system: T4, RSK2(Kin.Dom.2-C-terminal); conditions: concentration: 1 μM, replicates: in singlicate, n = 1
T4 construct: gene RPS6KA3

[6] = system: T5, RSK3(Kin.Dom.1-N-terminal); conditions: concentration: 1 μM, replicates: in singlicate, n = 1
T5 construct: gene RPS6KA2

[7] = system: T6, RSK3(Kin.Dom.2-C-terminal); conditions: concentration: 1 μM, replicates: in singlicate; n = 1
T6 construct: gene RPS6KA2

[8] = system: T7, RSK4(Kin.Dom.1-N-terminal); conditions: concentration: 1 μM, replicates: in singlicate, n = 1
T7 construct: gene RPS6KA6

[9] = system: T8, RSK4(Kin.Dom.2-C-terminal); conditions: concentration: 1 μM, replicates: in singlicate, n = 1
T8 construct: gene RPS6KA6

S6K1 = conditions: concentration: 1 μM, replicates: in singlicate; n = 1
SBK1 = conditions: concentration: 1 μM, replicates: in singlicate, n = 1
SGK2 = conditions: concentration: 1 μM, replicates: in singlicate, n = 1
SGK3 = conditions: concentration: 1 μM, replicates: in singlicate, n = 1
SGK = conditions: concentration: 1 μM, replicates: in singlicate, n = 1
SIK2 = conditions: concentration: 1 μM, replicates: in singlicate, n = 1
SIK = conditions: concentration: 1 μM, replicates: in singlicate, n = 1
SLK = conditions: concentration: 1 μM, replicates: in singlicate, n = 1
SNARK = system: T9, SNARK; conditions: concentration: 1 μM, replicates: in singlicate, n = 1
T9 construct: gene NUAK2

SNRK = conditions: concentration: 1 μM, replicates: in singlicate; n = 1
SRC = conditions: concentration: 1 μM, replicates: in singlicate, n = 1
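Note: KINOMEscan kinase panel screen.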

CSc1ccc(NC2=C(c3ccccc3Cl)C(=O)NC2=O)cc1 [SB-342411]
%Inh [1]: 1%
%Inh [2]: 6%
%Inh [3]: 15%
%Inh [4]: 0%
%Inh [5]: 0%
%Inh [6]: 1%
%Inh [7]: 0%
%Inh [8]: 0%
%Inh [9]: 0%
%Inh (S6K1): 1%
%Inh (SBK1): 1%
%Inh (SGK2): 0%
%Inh (SGK3): 14%
%Inh (SGK): 0%
%Inh (SIK2): 5%
%Inh (SIK): 0%
%Inh (SLK): 98.7%
%Inh (SNARK): 19%
%Inh (SNRK): 0%
%Inh (SRC): 38%

COc1ccc(-c2nc3n(c2-c2ccncc2)CCC3)cc1 [SKF-104493]
%Inh ([1]; 1 µM): 10% and 0%
%Inh ([2]; 1 µM): 0% and 4%
%Inh ([3]; 1 µM): 93.1% and 37%
%Inh [4]: 0%
%Inh ([5]; 1 µM): 12% and 5%
%Inh ([6]; 1 µM): 1% and 0%
%Inh [7]: 0%
%Inh ([8]; 1 µM): 68% and 0%
%Inh ([9]; 1 µM): 59% and 63%
%Inh (S6K1): 0%
%Inh (SBK1; 1 µM): 27% and 8%
%Inh (SGK2; 1 µM): 16% and 0%
%Inh (SGK3; 1 µM): 13% and 2%
%Inh (SGK; 1 µM): 7% and 0%
%Inh (SIK2; 1 µM): 0% and 2%
%Inh (SIK; 1 µM): 0% and 5%
%Inh (SLK; 1 µM): 20% and 36%
%Inh (SNARK; 1 µM): 7% and 2%
%Inh (SNRK): 0%
%Inh (SRC; 1 µM): 18% and 0%

Cl.Cn1ccc(-c2cccc(Nc3ccnc4cc(-c5nccs5)ccc34)c2)n1 [GW525701]
%Inh [1]: 39%
%Inh [2]: 0%
%Inh [3]: 0%
%Inh [4]: 8%
%Inh [5]: 21%
%Inh [6]: 2%
%Inh [7]: 13%
%Inh [8]: 0%
%Inh [9]: 7%
%Inh (S6K1): 0%
%Inh (SBK1): 0%
%Inh (SGK2): 0%
%Inh (SGK3): 14%
%Inh (SGK): 0%
%Inh (SIK2): 0%
%Inh (SIK): 0%
%Inh (SLK): 42%
%Inh (SNARK): 0%
%Inh (SNRK): 0%
%Inh (SRC): 0%

CNc1nccc(-c2c(-c3ccc(F)cc3)ncn2C2CCN(C)CC2)n1 [SB-222903]
%Inh [1]: 12%
%Inh [2]: 0%
%Inh [3]: 32%
%Inh [4]: 5%
%Inh [5]: 0%
%Inh [6]: 0%
%Inh [7]: 0%
%Inh [8]: 0%
%Inh [9]: 73%
%Inh (S6K1): 0%
%Inh (SBK1): 0%
%Inh (SGK2): 0%
%Inh (SGK3): 0%
%Inh (SGK): 0%
%Inh (SIK2): 17%
%Inh (SIK): 0%
%Inh (SLK): 0%
%Inh (SNARK): 0%
%Inh (SNRK): 0%
%Inh (SRC): 0%

FC(F)(F)c1cc(Nc2nccc(-c3c(-c4ccc(Cl)cc4)nn4ncccc34)n2)ccc1Cl [GW829351]
%Inh [1]: 0%
%Inh [2]: 0%
%Inh [3]: 28%
%Inh [4]: 11%
%Inh [5]: 0%
%Inh [6]: 0%
%Inh [7]: 0%
%Inh [8]: 0%
%Inh [9]: 45%
%Inh (S6K1): 0%
%Inh (SBK1): 0%
%Inh (SGK2): 0%
%Inh (SGK3): 0%
%Inh (SGK): 0%
%Inh (SIK2): 0%
%Inh (SIK): 0%
%Inh (SLK): 0%
%Inh (SNARK): 0%
%Inh (SNRK): 0%
%Inh (SRC): 0%

NC(=O)c1sc(-n2cnc3ccccc32)cc1OCc1ccccc1F [GSK1024306]
%Inh [1]: 0%
%Inh [2]: 0%
%Inh [3]: 32%
%Inh [4]: 9%
%Inh [5]: 31%
%Inh [6]: 0%
%Inh [7]: 0%
%Inh [8]: 0%
%Inh [9]: 82%
%Inh (S6K1): 0%
%Inh (SBK1): 21%
%Inh (SGK2): 0%
%Inh (SGK3): 0%
%Inh (SGK): 4%
%Inh (SIK2): 0%
%Inh (SIK): 4%
%Inh (SLK): 63%
%Inh (SNARK): 29%
%Inh (SNRK): 0%
%Inh (SRC): 14%

CCC(CC)(CC)n1cnc2c(N)ncnc21 [SKF-97620]
%Inh [1]: 4%
%Inh [2]: 0%
%Inh [3]: 34%
%Inh [4]: 41%
%Inh [5]: 10%
%Inh [6]: 0%
%Inh [7]: 22%
%Inh [8]: 40%
%Inh [9]: 2%
%Inh (S6K1): 16%
%Inh (SBK1): 51%
%Inh (SGK2): 3%
%Inh (SGK3): 15%
%Inh (SGK): 0%
%Inh (SIK2): 1%
%Inh (SIK): 0%
%Inh (SLK): 24%
%Inh (SNARK): 28%
%Inh (SNRK): 30%
%Inh (SRC): 0%

CCCc1ccc(S(=O)(=O)NC2CCN(c3ccnc(Nc4ccc(OC)cc4)n3)C2)cc1 (centres unmarked) [GSK1379737]
%Inh [1]: 7%
%Inh [2]: 0%
%Inh [3]: 0%
%Inh [4]: 2%
%Inh [5]: 13%
%Inh [6]: 0%
%Inh [7]: 0%
%Inh [8]: 0%
%Inh [9]: 0%
%Inh (S6K1): 16%
%Inh (SBK1): 100%
%Inh (SGK2): 6%
%Inh (SGK3): 0%
%Inh (SGK): 0%
%Inh (SIK2): 0%
%Inh (SIK): 0%
%Inh (SLK): 15%
%Inh (SNARK): 0%
%Inh (SNRK): 0%
%Inh (SRC): 0%

COc1ccc(-c2oc3ncnc(N)c3c2-c2ccc(OC)cc2)cc1 [SB-589132]
%Inh [1]: 0%
%Inh [2]: 29%
%Inh [3]: 30%
%Inh [4]: 9%
%Inh [5]: 30%
%Inh [6]: 5%
%Inh [7]: 0%
%Inh [8]: 0%
%Inh [9]: 69%
%Inh (S6K1): 16%
%Inh (SBK1): 0%
%Inh (SGK2): 5%
%Inh (SGK3): 0%
%Inh (SGK): 9%
%Inh (SIK2): 2%
%Inh (SIK): 1%
%Inh (SLK): 20%
%Inh (SNARK): 0%
%Inh (SNRK): 0%
%Inh (SRC): 40%

Nc1nccc2scc(-c3ccc4c(c3)CCN4C(=O)Cc3cc(F)ccc3F)c12 [GSK2587663]
%Inh [1]: 0%
%Inh [2]: 12%
%Inh [3]: 15%
%Inh [4]: 3%
%Inh [5]: 7%
%Inh [6]: 29%
%Inh [7]: 0%
%Inh [8]: 0%
%Inh [9]: 13%
%Inh (S6K1): 0%
%Inh (SBK1): 11%
%Inh (SGK2): 0%
%Inh (SGK3): 0%
%Inh (SGK): 0%
%Inh (SIK2): 0%
%Inh (SIK): 0%
%Inh (SLK): 13%
%Inh (SNARK): 0%
%Inh (SNRK): 8%
%Inh (SRC): 0%
